# Screening data (PubChem BioAssay)
# A selection: hits, their analogues and other compounds. The true share with any hit is near 1.6%.
# p53ts 39C tox – cytotoxicity in p53ts cells at nonpermissive temperature; H1299-p53A138V viability at 39C, ATP luminescence, 24 h; Potency, µM (highest dose often 46.1 µM), usual class: cytotoxic; actives 1.5% (n = 130,000); also: nearly all actives have a fitted effect of over 55% in size
# p53ts 32C kill – cytotoxicity in p53ts cells at permissive temperature; AID 924; actives 0.93% (n = 130,000); H1299-p53A138V at 32C, ATP luminescence viability, 24 h; Potency, µM (highest dose often 46.1 µM), actives largely listed as cytotoxic; also: nearly all actives have a fitted effect of over 55% in size
#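 Viability by ATPlite luminescence after 24 h compound treatment (up to 46 uM) at the permissive 32C. Cells are H1299 carrying p53 A138V. Scale runs from DMSO basal to 100 uM tamoxifen as full kill; AC50 from Hill fits.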
# Imprint erasure – induces erasure of genomic imprints in mouse ES cells; mouse ES Peg3-LacZ reporter, beta-gal luminescence, 40 h; Potency, µM (highest dose often 60.7 µM), most hits filed as activators; actives 0.02% (n = 110,000); AID 1948
#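 Imprint erasure is scored as LacZ activity from the silenced maternal Peg3 allele in feeder-free female ES cells cultured 40 h with LIF. Luminescence is normalized to in-plate negative controls and fitted to the Hill equation.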
# Numbers stand for hits; . = inactive; ? = inconclusive; / = not tested or not shown; ! = not active in a repeat; [ ] = remark or other dose. Calls follow the shape of the dose curve; as a rule, active = well fitted curve in the direction sought with a large enough effect; inconclusive = small, poorly fitted or top-dose-only effect, or another doubt; inactive = no such curve, though single readings can be large; an effect the other way counts as inactive or inconclusive.
SMILES,p53ts 39C tox,p53ts 32C kill,Imprint erasure
O=NC1=C(c2c(O)[nH]c3ccccc23)CCCC1,.,.,.
CO/N=C(\C(=O)N[C@@H]1C(=O)N2C(C(=O)[O-])=C(C[N+]3(C)CCCC3)CS[C@@H]12)c1csc(N)n1,.,.,.
CCc1ccccc1NC(=O)C1CCN(c2nn3c(=O)cc(C)nc3s2)CC1,.,.,.[10.9 µM]
COc1ccc(-c2nc3cnc(N(C)C)nc3n(CCC#N)c2=O)cc1,.,.,.
Oc1c(I)cc(I)c2cccnc12,7.9µM,?,.
Cc1conc1NC(c1cccs1)c1ccc2cccnc2c1O (configuration not stated),?,13µM,.
COc1ccc(-c2ccc(NS(=O)(=O)c3cccc(Cl)c3)cc2)nn1,.,.,.[10.9 µM]
CCSc1ncc(Cl)c(C(=O)Nc2ccc(S(=O)(=O)N(C)c3ccccc3)cc2)n1,.,.,.[10.9 µM]
CC(C)c1nnc(NC(=O)c2nc(S(=O)(=O)Cc3ccccc3)ncc2Cl)s1,6.31µM,20µM,.[10.9 µM]
Cc1occc1-c1nc(-c2ccncc2)no1,.,.,.
CO[C@@H]1COC(=O)[C@@H](C)NC(=O)C/C=C\[C@@H](C)[C@H](NS(=O)(=O)c2ccc(C)cc2)COC(=O)[C@H](C)NC(=O)C/C=C\[C@H]1C,.[9.22 µM],.[9.22 µM],/
COc1cc(NC(=O)CC2C(=O)N(c3cccc(C)c3)C(=O)N2Cc2ccco2)cc(OC)c1 (configuration not stated),.,.,.[10.9 µM]
COc1cc(NC(=O)CCNS(=O)(=O)c2ccc3c(c2)CCN3C(=O)C2CC2)cc(OC)c1,.,.,.[10.9 µM]
CCCCN(CC)CCCNC(=O)C1CCN(c2nc3ccc(CC)cc3s2)CC1,20µM,12.6µM,.[10.9 µM]
Cc1cc(NC(=O)c2oc3c(c2C)-c2[nH]ncc2CC3)ccc1Br,.,.,.[10.9 µM]
Cc1nc(Nc2nc3ccccc3o2)nc2c1CCC2,15.8µM,12.6µM,.
C=CCN1C=CC(=C/C=C(/C#N)C(=O)OCC)C=C1,?,10µM,/
Nc1ncnc2c1nc(Cl)n2C1OC(CO)C(O)C1O (configuration not stated),?,?,.
Cc1cc(NC(=O)c2ccc(S(=O)(=O)N(C)C)cc2)no1,.,.,.
Brc1ccc(-c2cn3cc(Cc4ccccc4)sc3n2)cc1,?,.,.[10.9 µM]
COc1ccc(C(=O)NCC(c2cccnc2)N2CCc3ccccc3C2)cc1OC (configuration not stated),.,?,.[10.9 µM]
Cc1ccc(C)c(NC(=O)Cn2cc(C(=O)c3cccs3)c3ccccc32)c1,.,.,.[10.9 µM]
COc1ccc(CCNC(=O)Cc2c(C)c3ccc(O)c(C)c3oc2=O)cc1OC,.,.,.[10.9 µM]
CCCNC(=O)c1c(NC(=O)c2ccccc2F)sc2c1CCCCC2,.,.,.[10.9 µM]
Cc1cc(C(C)(C)CC(C)(C)C)ccc1OCCOCC[N+](C)(C)Cc1ccccc1,25µM!,25µM!,.
SMILES,p53ts 39C tox,p53ts 32C kill,Imprint erasure
Cc1ccc(C(=O)Oc2c(S(=O)(=O)c3ccccc3)c(C)nn2-c2ccccc2)cc1,.,.,.[10.9 µM]
CCn1cc(/C=C(\NC(=O)c2ccc(OC)c(OC)c2)C(=O)NCCCn2ccnc2)c2ccccc21,.,.,.[10.9 µM]
CNC1CC(N)[C@H](O)[C@@H](O[C@@H]2OC(CO)C3OC4(OC(C(N)CO)C(O)C(O)C4O)O[C@@H]3[C@H]2O)C1O (some centres not stated),.,.,.
CCCC(=O)Nc1ccc(NC(=O)c2ccccc2OC)cn1,.,.,.
COc1ccc(OC)c(NC(=O)c2sc3nc4c(cc3c2N)CCCCCC4)c1,12.6µM,?,.[10.9 µM]
Cc1cc(C)cc(-n2c(SCC(=O)NC3CCCCC3)nc3c([nH]c4ccccc43)c2=O)c1,.,.,.[10.9 µM]
Clc1ccc(OCc2nc(-c3ccncc3)no2)c(Br)c1,?,?,.
CC1(C)CCC2=C(O1)c1ccccc1C(=O)C2=O,5.01µM,5.01µM,.
c1cc2c(cc1-c1cnc3n1CCC3)OCCO2,12.6µM,?,.
Nc1c(C(=O)Nc2ccc(C(=O)O)cc2)sc2nc3c(cc12)CCCC3,?,?,.[10.9 µM]
CC(C)(C)c1ccc(S(=O)(=O)N2CCN(CCC#N)CC2)cc1,.,.,.
OC[C@H]1O[C@@H](n2cnc3c(Nc4ccccc4)ncnc32)[C@H](O)[C@H]1O,/,/,.
COc1ccc(Nc2cc(C)c3cc(NC(=O)c4cc(OC)cc(OC)c4)ccc3n2)cc1,/,.,/
Cc1cc(C)cc(NC(=O)COCc2cc(-c3ccc4c(c3)OCO4)on2)c1,/,.,/
CCS(=O)(=O)c1ncc(Cl)c(C(=O)Nc2ccccc2)n1,3.98µM,?,.[10.9 µM]
O=C(Cn1c(=O)c2ccccc2n(CC(=O)Nc2ccc(F)cc2)c1=O)NCCc1ccccc1,.,.,.[10.9 µM]
COc1ccc(COC(=O)N/N=C2/C[C@@H](O)[C@@H](O)[C@@H]3[C@@H]4C(=O)N(c5cccc(Oc6ccccc6)c5)C(=O)[C@H]4CC[C@@H]23)cc1,.[9.22 µM],.[9.22 µM],/
CCS(=O)(=O)c1ncc(Cl)c(C(=O)N(Cc2ccccc2)c2ccc(OC)cc2)n1,5.01µM,20µM,.[10.9 µM]
CCCCn1c2ccccc2c2nnc(SCC(=O)Nc3ccc(NC(C)=O)cc3)nc21,.,.,.[10.9 µM]
CCCC[C@@H]1C[C@H]1C(NC(=O)c1cccnc1)c1ccc(-c2ccccc2)cc1 (some centres not stated),.,.,.
COc1ccc(C(O)C(CN2CCOCC2)c2ccccc2)cc1F (configuration not stated),.,.,.
O=C(O)c1ccc(N[C@H](c2ccccc2)c2ccc3cccnc3c2O)cc1,?,.[9.22 µM],.[10.9 µM]
CCS(=O)(=O)c1ncc(Cl)c(C(=O)Nc2ccc(S(=O)(=O)N(C)c3ccccc3)cc2)n1,3.2µM,?,.[10.9 µM]
CCCC/C=C/C(NC(=O)OCc1ccccc1Cl)c1ccccc1 (configuration not stated),.,.,.
COc1ccccc1C(=O)Nc1ccc(C(=O)O)cc1,.,.,.
SMILES,p53ts 39C tox,p53ts 32C kill,Imprint erasure
COc1ccc(C(=O)C(CN2CCOCC2)c2ccccc2)cc1F (configuration not stated),20µM,?,.
CCN(c1ccccc1)S(=O)(=O)c1ccc(NC(=O)c2nc(S(C)(=O)=O)ncc2Cl)cc1,3.2µM,?,.[10.9 µM]
COc1cc2ccccc2cc1C(=O)Nc1ccc2oc(-c3ccc(Cl)cc3)nc2c1,7.9µM,.,.[10.9 µM]
COc1ccc(CCNC(=O)Cn2c(-c3ccc(F)cc3)cc(C(C)=O)c2C)cc1OC,.,.,.[10.9 µM]
Cc1ccccc1-c1nc2cc(N)ccc2o1,?,?,.
[N-]=[N+]=Nc1nc2c(N)ncnc2n1C1OC(CO)C(O)C1O (configuration not stated),2.5µM,2µM,.
Cn1c(CNc2ccc(Cl)cc2)nc2ccccc21,?,?,.
COc1ccc2nc(C)cc(Nc3ccc(Cl)c(Cl)c3)c2c1,12.6µM,?,.[10.9 µM]
Cc1ccc(CCNC(=O)c2ccc3c(c2)nc2n3CCCCC2)cc1,.,.,.[10.9 µM]
CCN1CCN(c2cc(C)c3cc(NC(=O)/C=C/c4ccc(OCCC(C)C)cc4)ccc3n2)CC1,6.3µM,.,.[10.9 µM]
O=C(Nc1ccc(F)cc1F)c1c2c(nc3ccccc13)C(=O)N(C1CCCCC1)C2,?,.,.[10.9 µM]
Cc1nn(C(C)C(=O)NC2CCCCC2)c(=O)c2c1sc1ccccc12 (configuration not stated),10µM,12.6µM,.[10.9 µM]
O=c1c(-c2ccc(F)cc2)nc2cnc(N3CCNCC3)nc2n1-c1ccccc1,?,13µM,.
O=C(NC1CC1)c1ccc(Cn2c(SCc3ccccc3F)nc3cccnc32)cc1,/,15.8µM,/
Cc1ccc(S(=O)(=O)c2c(C)nn(C(C)(C)C)c2OC(=O)c2ccco2)cc1,25µM,?,.
CC(C)=CCc1c(O)cc2oc(C)cc(=O)c2c1O,.,.,.
CC(C)Sc1ncc(Cl)c(C(=O)Nc2ccc(S(=O)(=O)N(C)c3ccccc3)cc2)n1,.,.,.[10.9 µM]
CCOc1ccc(-c2cn3nc(CC(C)C)sc3n2)cc1,?,?,.[10.9 µM]
OCCN(CCO)CC(O)Cn1c2ccccc2c2ccccc21 (configuration not stated),.,.,.
